# The panel holds about 83,000 compounds, 20% with a hit somewhere; the sample as a whole holds those more often.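 How to read the values: 0–100, growth inhibition (40 = 60% inhibited); 0, no net growth; -100 to 0, cell death (-40 = 40% of starting cells died; -100 = all dead).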 Values without a mark were called inactive. Active and inactive are the calls of the source. The calls were made as follows: active = growth percent below 10; inactive = the rest.
# Columns and labels:
# Assay in all cases: NCI-60 one-dose screen, 48 h (100 = growth as untreated, 0 = no growth, -100 = all killed)
# Conditions in all cases: 10 µM unless noted
# [1] = system: DU-145 prostate
# [2] = system: K-562 leukemia
# [3] = system: MALME-3M melanoma
# [4] = system: MDA-MB-231 breast
# [5] = system: RXF 393 renal
# [6] = system: SF-268 CNS
# [7] = system: SF-295 CNS
# [8] = system: SF-539 CNS
# [9] = system: UACC-257 melanoma
# [10] = system: M14 melanoma
# [11] = system: HCT-15 colon
# [12] = system: HT29 colon
# [13] = system: SNB-75 CNS
# [14] = system: SNB-19 CNS
# [15] = system: U251 CNS
# [16] = system: PC-3 prostate
# [17] = system: SK-MEL-5 melanoma
# [18] = system: UACC-62 melanoma
# [19] = system: LOX IMVI melanoma
# [20] = system: SK-MEL-28 melanoma
SMILES,growth [1],growth [2],growth [3],growth [4],growth [5],growth [6],growth [7],growth [8],growth [9],growth [10],growth [11],growth [12],growth [13],growth [14],growth [15],growth [16],growth [17],growth [18],growth [19],growth [20]
CCc1ccc(C2=C/C(=C/c3ccccc3)C(=O)N2CCc2ccc(S(N)(=O)=O)cc2)cc1,115%,97.6%,94.3%,100%,99.3%,94%,101%,96.3%,106%,99.4%,108%,117%,66.3%,93.9%,99.7%,99.9%,98.1%,95.2%,94.9%,105%
CCCCC(CCCCCC(CCCC)C1NC(C)Cc2cc(OC)c(OC)cc21)C1NC(C)Cc2cc(OC)c(OC)cc21 (stereo not given),-100% (active),-76.8% (active),-73.4% (active),-67.4% (active),-89.4% (active),-88.6% (active),-70.7% (active),-95.8% (active),-80.6% (active),-90.2% (active),-95.5% (active),-86.3% (active),-99.9% (active),-69.8% (active),-94.7% (active),-60.8% (active),-96.1% (active),-70% (active),-99.1% (active),-98% (active)
COC(=O)[C@@H](NC(=O)NC(=O)NC(=O)CI)C(C)C,106%,15.2%,-46.4% (active),72.5%,83.3%,95.8%,95.3%,92.7%,87.1%,85.8%,37%,60.2%,102%,94.5%,100%,85.5%,85.2%,83.1%,-77.4% (active),91.7%
Nc1cc(NN=C(c2ccc(O)cc2)c2ccc(O)cc2)c([N+](=O)[O-])cc1[N+](=O)[O-],91.3%,78.4%,105%,54.4%,-69.9% (active),81.8%,75.8%,-55.3% (active),-60.6% (active),-52.9% (active),4.01% (active),98.4%,78.2%,-22.6% (active),4.49% (active),64.2%,-85.4% (active),42.3%,-32.5% (active),80.8%
COC(=O)c1c(C)[nH]c(/C=C2\N=C(c3ccc[nH]3)C=C2OC)c1C,9.5% (active),4.3% (active),-69.3% (active),-40.2% (active),-33.9% (active),18.3%,-56.7% (active),-59.7% (active),-49% (active),-24% (active),0.837% (active),-13.8% (active),-23.3% (active),30.5%,-27.9% (active),9.06% (active),-99.7% (active),-62.8% (active),-56.8% (active),-27.8% (active)
CC1(C)[C@@H](NOCCCN)CC[C@]2(C)[C@H]3C(=O)C=C4[C@@H]5C[C@](C)(C(=O)O)CC[C@]5(C)CC[C@@]4(C)[C@]3(C)CC[C@@H]12,-49.8% [100 µM] (active),-8.83% [100 µM] (active),-100% [100 µM] (active),-88.4% [100 µM] (active),-54.3% [100 µM] (active),-51.8% [100 µM] (active),-56.3% [100 µM] (active),-93.5% [100 µM] (active),-44.5% [100 µM] (active),-20.3% [100 µM] (active),-15% [100 µM] (active),-57.8% [100 µM] (active),-56.5% [100 µM] (active),-54.9% [100 µM] (active),-71.6% [100 µM] (active),-19.6% [100 µM] (active),-51.4% [100 µM] (active),-100% [100 µM] (active),-82.6% [100 µM] (active),-80.7% [100 µM] (active)
COc1ccc(NC(=O)Nc2ccc(-c3cccnc3)cc2N2CCC(CO)CC2)cc1,55.3%,24.8%,67.2%,34.2%,13.1%,52.5%,32%,15.1%,46.6%,63.3%,43.7%,9.77% (active),51.3%,49.3%,33%,83.7%,-38.3% (active),68.7%,71.9%,18.7%
OC(c1ccc(Cl)cc1)(c1ccc(Cl)cc1)C(O)(c1ccc(Cl)cc1)c1ccc(Cl)cc1,61.3%,32.4%,70.9%,39.8%,16.2%,38.9%,-2.57% (active),87.2%,64.7%,35.6%,33.8%,24%,27.8%,40.5%,46.6%,33.5%,71.7%,50.8%,11.2%,73.7%
CCOC(=O)n1cc(C2=C(c3ccc(OC)c(OC)c3)COC2=O)c2ccccc21,-7.55% (active),9.56% (active),45%,13.5%,-4.89% (active),28.2%,16.2%,-15% (active),91.2%,54.6%,7.9% (active),1.19% (active),13.9%,32.6%,23.6%,12%,-38.9% (active),32.9%,39.1%,63.8%
CCCCCCCCCCCCCCNC(=O)Nc1ccc(Cl)c(Cl)c1,40.1%,100%,22.2%,27.7%,24.4%,46%,18.6%,51.1%,41.4%,49.2%,16.9%,46.6%,53.7%,56.3%,19.8%,16.7%,51.3%,33.6%,7.74% (active),60.9%
CC(C)(C)c1cc(C(=O)Nc2cc3ccccc3cc2C(=O)NCCN)cc(C(C)(C)C)c1,-96.9% (active),-76.9% (active),-38.1% (active),-79.9% (active),-90.4% (active),-80.7% (active),-85.5% (active),-68.8% (active),-36.1% (active),-81.2% (active),-83.4% (active),-79.6% (active),-92.2% (active),-69% (active),-85.4% (active),-93% (active),-39.7% (active),-69.4% (active),-89.9% (active),-80.9% (active)
CC1Cc2ccc(OCCN(C)C)cc2C1=O (stereo not given),107%,100%,108%,112%,110%,103%,99.6%,99.5%,80%,99.4%,108%,98.5%,98%,106%,89.5%,89.9%,91.6%,105%,96.4%,103%
CCOC(=O)c1cnc2ccc(Br)cc2c1Nc1cccc(S(N)(=O)=O)c1,103%,90.7%,101%,89.9%,90.8%,88.1%,95.5%,99%,105%,110%,90.8%,107%,80.6%,88%,91.9%,94.5%,89.1%,103%,101%,109%
C=C(C)[C@@H]1CC[C@]2(COCCCN)CC[C@]3(C)[C@H](CC[C@@H]4[C@@](C)(CCCNCCCN)[C@H](C(=C)C)CC[C@]43C)[C@@H]12,-83.4% [100 µM] (active),-34.1% [100 µM] (active),-58.2% [100 µM] (active),-63.8% [100 µM] (active),-48.6% [100 µM] (active),-58.7% [100 µM] (active),-52.7% [100 µM] (active),-62.2% [100 µM] (active),-74.1% [100 µM] (active),-35.4% [100 µM] (active),-53.4% [100 µM] (active),-23.1% [100 µM] (active),-74.1% [100 µM] (active),-60.1% [100 µM] (active),-51.5% [100 µM] (active),-53.9% [100 µM] (active),-55.1% [100 µM] (active),-72.4% [100 µM] (active),-49.7% [100 µM] (active),-63.3% [100 µM] (active)

# From PubChem BioAssay (NCI)
